The sample as a whole holds a higher share of hits than the screen did.
Pf apPOL block = Pf-apPOL DNA polymerase inhibition; Recombinant Pf-apPOL, molecular beacon fluorescence, 1.5 h; inhibition, % at 10 µM; 210,000 compounds, 0.25% hits
mHTT CaM bind = disrupts binding of mutant huntingtin to calmodulin. 190,000 compounds, 3.6% hits. AlphaScreen His-mHTT/GST-CaM binding, luminescence. P42858. inhibition, % at 15 µM
Numbers stand for hits; . = inactive; / = no result given; ! = not confirmed by another sample. Cut-off read from the data, not from the text of the source: active = inhibition above about 50%; inactive = the rest.

SMILES	Pf apPOL block	mHTT CaM bind
O=C(/C=C1\Sc2ccccc2NC1=O)NCCCSC1CCCCC1	.	.
CC(=O)NCC(=O)N1CCCC2(C1)Nc1ccccc1NC2=NCc1ccccc1 (configuration not stated)	.	.
Cc1ccc(OCC(=O)NCc2ccccn2)c(Br)c1	.	.
COc1ccc(N2CCN(CCNC(=O)c3cnccn3)CC2)cc1	.	.
c1cc(Nc2ncnc3sc4c(c23)CCC4)ccn1	.	.
COc1ccccc1N1CCN(C(=O)c2ccc(-c3cccnc3)nc2)CC1	.	.
NC(=O)c1ccccc1N=Cc1ccc([N+](=O)[O-])o1	.	.
CC(C)n1cc(C2=CCN(C(=O)Nc3ccc(Cl)cc3)CC2)c2cccnc21	.	.
O=C(CN1C(=O)C(c2ccc(F)cc2)=NC12CCCCC2)Nc1ccc(Cl)cc1	.	77.5
O=C(Nc1cc(-c2ccco2)nn1CCO)c1ccc(S(=O)(=O)N2CCOCC2)cc1	.	.
CCCn1cc2c3c(cccc31)CN(C(=O)c1ccc(F)cc1)CC2	.	94
COc1ccc(-c2oc(N=CN3CCCCCC3)c(C#N)c2-c2ccc(OC)cc2)cc1	.	.
Cc1cc(C(=O)N2CCC3(CC2)OCCO3)c2ccccc2n1	.	.
Cc1cc2cc(CNC(=O)c3c(F)cccc3Cl)ccc2n1C	.	.
Cc1ccc2c(C(=O)NCc3ccc(C)o3)cc(NC(=O)C3CCC3)cc2n1	.	64
C[C@@]12CCC=C[C@H]1[C@H](c1ccc3ccccc3c1Br)N(Cc1ccccc1)C2=O	.	94.2
Cc1ccccc1OCc1nnc(SC(C)C(=O)Nc2nccs2)n1Cc1ccccc1 (configuration not stated)	.	.
c1csc(C2=NN3C(C2)c2ccccc2OC3c2ccsc2)c1 (configuration not stated)	.	.
COc1cccc(C(=O)N2CCN(C(=O)c3ccc(-c4ccccc4)cc3)CC2)c1OC	.	51.9
CCn1c(C2CCN(Cc3ccc(F)cc3)C2)nc2cccnc21 (configuration not stated)	.	.
Cc1c(-c2ccc(/C=C3\SC(=N)NC3=O)o2)ccc([N+](=O)[O-])c1C	.	.
CCOc1ccccc1CNC(=O)c1cc(NC(C)=O)cc2nc(C)ccc12	.	.
CCn1c(N2CCC(C(=O)NCc3ccc(F)cc3)CC2)cc(=O)n(C)c1=O	.	.
O=C(Cc1nc(-c2ccccn2)n[nH]1)Nc1cccc(Cl)c1	.	99
O=C(Nc1cccc(F)c1)OCCCN1CCC2(CCC(c3ccccc3)CC2)C1 (configuration not stated)	.	50
SMILES	Pf apPOL block	mHTT CaM bind
CC(C)c1ccc(C(=O)N2CCCC2COc2ccc(C(=O)N3CCOCC3)cc2)cc1 (configuration not stated)	52	.
CNc1ncnc2c1C(c1cccc([N+](=O)[O-])c1)c1c(NC)ncnc1O2	75	.
CCC1=NN(C(=O)c2ccncc2)C(O)(c2ccc(Br)cc2)C1 (configuration not stated)	.	.
O=C(NCc1nc(-c2ccccc2)no1)C(=O)NCc1ccccc1Cl	.	.
CC1=C(C#N)C(=O)N(CCO)C(=O)/C1=C/c1ccc(-c2ccc3c(c2)COC3=O)o1	.	60
CCCOC(=O)C1C2C=CC3(CN(c4ccccc4CC)C(=O)C13)O2 (configuration not stated)	.	.
COc1ccccc1C=C1Oc2c(ccc3c2CN(Cc2cc(OC)c(OC)c(OC)c2)CO3)C1=O	.	54.7
Cc1ccc(NCc2ccc(Cl)nc2)c(NCc2ccc(Cl)nc2)c1	.	54
CC1CC=C2C(C#N)=C(N)C(C#N)(C#N)C(c3cccc(Cl)c3)C2C1 (configuration not stated)	.	70
Cc1nc(-c2ccccc2)sc1C(=O)N1CCC(C(C)C(=O)NC2CCCC2)CC1 (configuration not stated)	.	100
COc1ccccc1CC(=O)N1CCCC1c1ccc(C)cc1 (configuration not stated)	.	.
N#CCC(=O)c1ccc(Cl)cc1	.	.
Cc1csc(NC(=O)c2ccc(N3CCCC3)nn2)n1	.	72.3
CCC(=O)NCc1nc2c(n1C)CN(S(=O)(=O)c1ccc(OC)c(Cl)c1)CC2	.	.
CC(C)NC(=O)c1cc2nc(N(C)C)n(-c3ccccc3)c2s1	.	.
Cc1onc(-c2ccccc2Cl)c1C(=O)Nc1nnc(-c2cccs2)o1	.	82
O=Cc1cn(CC(=O)NCc2cccs2)c2ccc(Br)cc12	.	.
O=C(c1ccc(F)cc1)N1CCCC2(CC(c3ccncc3)=CO2)C1 (configuration not stated)	.	.
O=C(Nc1ccc(Cl)cc1F)c1cc(S(=O)(=O)N2CCC(C(=O)O)CC2)ccc1F	.	.
Cc1cccc(COC[C@H](CC(C)C)N2CCN(C(=O)c3ccc(C(F)(F)F)cc3)CCC2=O)c1	.	90
Cc1ncc(CO)c2cc(C(N)=O)c(=Nc3ccccc3I)oc12	.	.
COC(=O)Nc1ccc(S(=O)(=O)NCC(=O)O)cc1	.	.
COC(=O)c1sccc1NC(=S)NCCN1CCNC1=O	.	/
CC(O)CSc1nc2c(c(=O)[nH]c(=O)n2C)n1C(C)C (configuration not stated)	.	.
Cn1nc(CNC(=O)c2ccc(Br)o2)c2ccccc21	.	.
SMILES	Pf apPOL block	mHTT CaM bind
Cn1c(=O)c(C#N)c(-c2cccs2)n2cnnc12	.	/
C=C[C@H](CC(C)C)N(Cc1ccccc1)S(=O)(=O)N(Cc1ccccc1)[C@@H](C=C)CC(C)C	.	.
Cc1ccc(NC(=O)CSc2nnnn2-c2ccc(C(N)=O)cc2)cc1C	.	.
COc1cccc2c1OC1(CCC(C)CC1)N1N=C(c3ccco3)CC21 (configuration not stated)	.	.
Cc1ccc(C)c(-c2csc(Nc3ccc(F)cc3)n2)c1	.	.
COc1ccc(CN2CCc3nc(N4CCN(c5ncccn5)CC4)ncc3C2)cc1	.	100
Cc1ccc2n1CCn1cc(-c3ccc(Br)cc3)cc1-2	.	99.0
CCCC(=O)NC(c1cccs1)c1cc(Cl)c2cccnc2c1O (configuration not stated)	.	100
Nc1ccc2c(c1)OC1(CCCC1)O2	.	60!
CC1CCN(C(=O)C2c3ccccc3CCN2CC(=O)Nc2ccc(Cl)cc2F)CC1 (configuration not stated)	.	68
CC(=O)N1c2ccc(S(=O)(=O)N3CCCCC3)cc2CC1C (configuration not stated)	.	.
O=C(CSc1nc2ccc(Br)cc2[nH]1)NCc1ccco1	.	.
CC(C)C[C@@H](COCc1cccc(Cl)c1)N1CCN(C(=O)c2ccc(C(F)(F)F)cc2)CCC1=O	.	99
Cc1ccc(C2CC(C(F)(F)F)n3nc(C(=O)Nc4cccc(CCC#N)c4)cc3N2)cc1 (configuration not stated)	.	.
O=C(COc1ccccc1)Nc1ccc(Cl)cc1[N+](=O)[O-]	.	.
COc1ccc(-c2noc(C3CCCN3C(=O)Nc3ccc(C)c(C)c3)n2)cc1 (configuration not stated)	.	.
Cc1cccc(CN2C(=O)CCc3c(C)nc(-c4ccncc4)nc32)c1	.	.
CC1CCN(S(=O)(=O)N2CCC(C(=O)NCc3ccccc3)CC2)CC1	.	.
O=C(c1cc(-c2ccccc2)on1)N1CCN(CC(O)c2cccs2)CC1 (configuration not stated)	.	.
COC(=O)c1ccc(NC(=O)C(=O)NCCc2c[nH]c3ccccc23)cc1	.	.
O=[N+]([O-])c1cccc(CN2CCN(C/C=C/c3ccccc3)CC2)c1	.	51
